Paper PMC7862700, “An all-to-all approach to the identification of sequence-specific readers for epigenetic DNA modifications on cytosine”

Key:
Experiment in all cases: DAPPL (digital affinity profiling via proximity ligation, sequencing); 10 mM Tris-HCl pH 7.5, 50 mM NaCl, 1 mM DTT, 4% glycerol, room temperature, 30 min; GST-TFs on glutathione beads, 16-mer random dsDNA library, 0.1% formaldehyde crosslink after washing; high values mean tight binding
Details in all cases: protein: recombinant; tags: N-terminal GST; dsDNA, one strand shown
[1] = target: T1, FLI1 (Homo sapiens, UniProt Q01543 1-452)
T1 sequence: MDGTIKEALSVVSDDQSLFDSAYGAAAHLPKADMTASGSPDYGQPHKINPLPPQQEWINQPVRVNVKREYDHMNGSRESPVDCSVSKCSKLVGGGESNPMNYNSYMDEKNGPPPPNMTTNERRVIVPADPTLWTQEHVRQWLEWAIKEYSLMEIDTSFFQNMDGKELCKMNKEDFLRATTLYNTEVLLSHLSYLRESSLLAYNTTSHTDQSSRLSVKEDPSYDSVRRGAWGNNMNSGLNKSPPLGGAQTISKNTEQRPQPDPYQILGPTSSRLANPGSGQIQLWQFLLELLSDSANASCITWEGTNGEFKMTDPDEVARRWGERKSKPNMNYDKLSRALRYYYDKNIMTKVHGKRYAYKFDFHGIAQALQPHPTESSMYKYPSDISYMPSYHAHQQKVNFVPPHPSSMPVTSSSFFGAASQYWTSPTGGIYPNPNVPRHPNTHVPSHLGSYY
In short: (§1)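 Pools were built from human transcription factors expressed in yeast as GST fusions, captured on glutathione beads and DNA-barcoded, along with a tag-only sample. Incubation with 200 nmole of a 16-mer random double-stranded DNA library lasted 30 min at room temperature in Tris/NaCl/DTT/glycerol buffer, and was followed by washing, 0.1% formaldehyde crosslinking, proximity ligation, PCR amplification and Illumina NextSeq500 sequencing. Binding signal is the quotient of each hexamer's read frequency for a factor and its frequency for the tag-only sample.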

[2] = target: T2, ELK1 (Homo sapiens, UniProt P19419 1-428)
T2 sequence: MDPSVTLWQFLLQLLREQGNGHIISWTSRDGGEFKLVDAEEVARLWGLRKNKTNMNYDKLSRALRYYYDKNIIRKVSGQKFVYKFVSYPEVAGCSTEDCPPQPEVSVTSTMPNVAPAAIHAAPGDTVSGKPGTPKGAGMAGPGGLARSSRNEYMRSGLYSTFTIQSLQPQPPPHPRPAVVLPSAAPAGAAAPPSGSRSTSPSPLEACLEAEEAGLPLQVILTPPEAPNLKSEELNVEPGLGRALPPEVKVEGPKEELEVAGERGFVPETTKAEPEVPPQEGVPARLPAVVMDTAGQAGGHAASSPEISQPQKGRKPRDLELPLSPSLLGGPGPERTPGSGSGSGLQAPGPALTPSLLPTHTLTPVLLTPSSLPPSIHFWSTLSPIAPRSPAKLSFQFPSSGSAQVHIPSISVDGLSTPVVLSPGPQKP
In short: as §1

[3] = target: T3, GABPA (Homo sapiens, UniProt Q06546 1-454)
T3 sequence: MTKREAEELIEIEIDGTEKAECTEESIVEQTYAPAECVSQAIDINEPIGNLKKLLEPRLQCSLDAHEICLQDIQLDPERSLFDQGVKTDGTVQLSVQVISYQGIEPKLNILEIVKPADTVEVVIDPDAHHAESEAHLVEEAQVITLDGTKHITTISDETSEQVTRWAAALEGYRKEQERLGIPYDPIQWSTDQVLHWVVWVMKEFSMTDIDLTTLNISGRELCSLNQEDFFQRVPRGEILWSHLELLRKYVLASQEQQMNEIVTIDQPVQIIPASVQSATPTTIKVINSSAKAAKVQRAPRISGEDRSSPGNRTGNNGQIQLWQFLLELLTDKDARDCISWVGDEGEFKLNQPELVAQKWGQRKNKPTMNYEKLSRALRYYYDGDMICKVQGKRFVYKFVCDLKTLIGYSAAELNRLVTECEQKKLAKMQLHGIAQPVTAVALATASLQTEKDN
In short: as §1

[4] = target: T4, ERG (Homo sapiens, UniProt P11308 1-479)
T4 sequence: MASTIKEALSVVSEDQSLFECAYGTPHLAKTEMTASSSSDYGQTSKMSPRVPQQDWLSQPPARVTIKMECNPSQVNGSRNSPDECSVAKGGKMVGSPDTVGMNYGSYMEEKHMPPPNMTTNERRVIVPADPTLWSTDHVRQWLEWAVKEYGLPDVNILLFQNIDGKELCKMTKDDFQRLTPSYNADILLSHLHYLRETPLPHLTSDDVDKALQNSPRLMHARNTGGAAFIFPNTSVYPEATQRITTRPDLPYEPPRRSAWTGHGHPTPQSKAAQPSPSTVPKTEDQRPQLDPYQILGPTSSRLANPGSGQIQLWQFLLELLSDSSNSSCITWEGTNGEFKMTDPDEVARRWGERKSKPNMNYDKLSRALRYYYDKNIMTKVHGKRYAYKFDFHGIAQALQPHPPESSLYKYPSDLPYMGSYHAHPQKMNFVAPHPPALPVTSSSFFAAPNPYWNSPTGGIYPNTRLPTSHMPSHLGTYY
In short: as §1

[5] = target: ELF1 (Homo sapiens, UniProt P32519 1-619)
Sequence of ELF1 (P32519 whole entry): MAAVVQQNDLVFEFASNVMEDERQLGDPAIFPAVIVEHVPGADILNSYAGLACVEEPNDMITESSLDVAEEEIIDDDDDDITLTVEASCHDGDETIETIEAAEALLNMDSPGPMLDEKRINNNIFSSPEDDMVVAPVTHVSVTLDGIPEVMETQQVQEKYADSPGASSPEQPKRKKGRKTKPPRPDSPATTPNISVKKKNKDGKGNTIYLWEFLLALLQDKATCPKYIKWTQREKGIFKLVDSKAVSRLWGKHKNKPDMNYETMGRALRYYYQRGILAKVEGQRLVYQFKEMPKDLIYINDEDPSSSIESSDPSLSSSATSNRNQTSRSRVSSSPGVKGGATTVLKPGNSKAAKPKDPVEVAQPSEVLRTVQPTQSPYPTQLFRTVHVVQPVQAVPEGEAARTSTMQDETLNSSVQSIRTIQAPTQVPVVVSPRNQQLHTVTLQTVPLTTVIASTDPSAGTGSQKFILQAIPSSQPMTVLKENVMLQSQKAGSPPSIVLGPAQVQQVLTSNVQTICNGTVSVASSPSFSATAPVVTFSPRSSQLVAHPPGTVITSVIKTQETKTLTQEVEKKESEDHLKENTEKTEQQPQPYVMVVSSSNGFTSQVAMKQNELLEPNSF
In short: as §1

[6] = target: T5, EHF (Homo sapiens, UniProt Q9NZC4 1-300)
T5 sequence: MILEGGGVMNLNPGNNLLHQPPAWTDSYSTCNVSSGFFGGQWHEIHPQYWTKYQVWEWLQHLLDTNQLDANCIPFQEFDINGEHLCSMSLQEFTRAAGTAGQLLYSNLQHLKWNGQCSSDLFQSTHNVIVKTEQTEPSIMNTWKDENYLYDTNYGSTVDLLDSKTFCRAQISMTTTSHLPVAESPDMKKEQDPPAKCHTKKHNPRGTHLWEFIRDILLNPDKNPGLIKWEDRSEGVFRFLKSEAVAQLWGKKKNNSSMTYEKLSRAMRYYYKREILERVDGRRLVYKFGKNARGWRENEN
In short: as §1

[7] = target: SPI1 (Homo sapiens, UniProt P17947 1-270)
In short: as §1

[8] = target: T6, FEV (Homo sapiens, UniProt Q99581 1-238)
T6 sequence: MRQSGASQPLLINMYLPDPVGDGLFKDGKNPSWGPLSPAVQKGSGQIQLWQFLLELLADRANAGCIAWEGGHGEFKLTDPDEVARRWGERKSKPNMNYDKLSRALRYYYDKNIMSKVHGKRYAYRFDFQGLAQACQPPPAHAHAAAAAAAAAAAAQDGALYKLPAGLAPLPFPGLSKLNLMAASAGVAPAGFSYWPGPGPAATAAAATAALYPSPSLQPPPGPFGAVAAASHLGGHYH
In short: as §1

[9] = target: ETV5 (Homo sapiens, UniProt P41161 1-510)
Sequence of ETV5 (P41161 whole entry): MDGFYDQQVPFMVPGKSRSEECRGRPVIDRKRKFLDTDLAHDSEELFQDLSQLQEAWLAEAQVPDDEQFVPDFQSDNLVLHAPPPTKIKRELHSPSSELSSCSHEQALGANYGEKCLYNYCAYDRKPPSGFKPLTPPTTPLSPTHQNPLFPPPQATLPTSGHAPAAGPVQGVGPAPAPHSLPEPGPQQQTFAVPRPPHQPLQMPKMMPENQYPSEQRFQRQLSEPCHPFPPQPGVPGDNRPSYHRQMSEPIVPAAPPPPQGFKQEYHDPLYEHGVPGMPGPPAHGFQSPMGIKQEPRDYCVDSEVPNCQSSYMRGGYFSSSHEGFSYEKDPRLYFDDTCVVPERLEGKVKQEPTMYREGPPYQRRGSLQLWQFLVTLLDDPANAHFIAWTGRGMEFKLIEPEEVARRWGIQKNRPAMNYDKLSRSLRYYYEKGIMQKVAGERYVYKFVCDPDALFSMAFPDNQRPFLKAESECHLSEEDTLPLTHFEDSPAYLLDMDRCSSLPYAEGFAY
In short: as §1

[10] = target: ELF4 (Homo sapiens, UniProt Q99607 1-663)
Sequence of ELF4 (Q99607 whole entry): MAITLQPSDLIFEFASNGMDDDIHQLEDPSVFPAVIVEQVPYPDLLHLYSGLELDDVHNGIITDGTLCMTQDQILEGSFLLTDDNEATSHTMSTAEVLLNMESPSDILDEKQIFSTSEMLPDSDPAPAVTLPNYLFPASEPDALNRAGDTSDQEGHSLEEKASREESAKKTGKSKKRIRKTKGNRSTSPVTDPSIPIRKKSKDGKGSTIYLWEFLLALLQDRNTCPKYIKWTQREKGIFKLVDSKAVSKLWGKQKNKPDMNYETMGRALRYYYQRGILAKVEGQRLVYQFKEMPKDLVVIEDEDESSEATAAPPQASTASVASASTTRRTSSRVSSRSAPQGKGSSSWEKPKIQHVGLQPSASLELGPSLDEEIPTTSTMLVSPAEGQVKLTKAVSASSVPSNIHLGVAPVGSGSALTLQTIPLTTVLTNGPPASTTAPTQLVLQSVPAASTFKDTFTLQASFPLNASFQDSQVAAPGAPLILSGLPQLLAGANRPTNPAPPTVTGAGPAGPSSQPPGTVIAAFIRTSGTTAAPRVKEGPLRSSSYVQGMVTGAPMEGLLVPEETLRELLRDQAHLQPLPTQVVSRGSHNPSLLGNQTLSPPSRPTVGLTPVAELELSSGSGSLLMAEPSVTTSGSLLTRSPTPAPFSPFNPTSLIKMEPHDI
In short: as §1

[11] = target: T7, ETV2 (Homo sapiens, UniProt O00321 1-342)
T7 sequence: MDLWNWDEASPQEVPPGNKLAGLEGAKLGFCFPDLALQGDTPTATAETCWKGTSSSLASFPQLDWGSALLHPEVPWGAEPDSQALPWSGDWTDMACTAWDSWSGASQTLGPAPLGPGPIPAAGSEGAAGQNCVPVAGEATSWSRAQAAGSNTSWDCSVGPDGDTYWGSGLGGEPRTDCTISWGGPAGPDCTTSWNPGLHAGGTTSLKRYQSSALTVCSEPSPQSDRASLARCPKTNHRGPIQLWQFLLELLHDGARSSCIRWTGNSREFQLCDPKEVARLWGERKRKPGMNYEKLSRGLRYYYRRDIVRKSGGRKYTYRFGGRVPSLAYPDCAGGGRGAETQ
In short: as §1

[12] = target: T8, ELF3 (Homo sapiens, UniProt P78545 1-371)
T8 sequence: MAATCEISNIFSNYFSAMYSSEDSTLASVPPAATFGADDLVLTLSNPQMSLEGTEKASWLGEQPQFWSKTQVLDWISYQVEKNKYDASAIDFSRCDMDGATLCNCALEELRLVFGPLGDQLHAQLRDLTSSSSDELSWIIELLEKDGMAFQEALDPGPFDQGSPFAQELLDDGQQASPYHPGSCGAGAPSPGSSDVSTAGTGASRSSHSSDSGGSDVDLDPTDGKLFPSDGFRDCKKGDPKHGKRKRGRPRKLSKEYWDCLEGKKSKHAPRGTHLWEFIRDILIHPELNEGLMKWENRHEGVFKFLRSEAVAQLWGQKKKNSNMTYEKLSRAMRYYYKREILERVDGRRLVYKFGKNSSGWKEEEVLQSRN
In short: as §1

[13] = target: ETV1 (Homo sapiens, UniProt P50549 1-477)
Sequence of ETV1 (P50549 whole entry): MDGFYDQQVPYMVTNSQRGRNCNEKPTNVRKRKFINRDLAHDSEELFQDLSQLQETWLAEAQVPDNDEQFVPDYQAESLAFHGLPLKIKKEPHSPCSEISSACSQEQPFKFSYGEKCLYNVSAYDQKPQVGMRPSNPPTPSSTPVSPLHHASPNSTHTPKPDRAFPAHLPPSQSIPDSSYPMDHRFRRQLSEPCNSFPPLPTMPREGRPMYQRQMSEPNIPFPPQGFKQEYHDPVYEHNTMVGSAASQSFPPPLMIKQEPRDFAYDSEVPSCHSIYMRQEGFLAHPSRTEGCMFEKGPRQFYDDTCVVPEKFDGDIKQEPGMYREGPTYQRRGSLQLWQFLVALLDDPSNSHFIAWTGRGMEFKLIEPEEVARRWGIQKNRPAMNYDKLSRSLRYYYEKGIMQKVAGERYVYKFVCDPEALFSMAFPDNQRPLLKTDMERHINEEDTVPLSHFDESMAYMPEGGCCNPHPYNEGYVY
In short: as §1

[14] = target: T9, ERF (Homo sapiens, UniProt P50548 1-548)
T9 sequence: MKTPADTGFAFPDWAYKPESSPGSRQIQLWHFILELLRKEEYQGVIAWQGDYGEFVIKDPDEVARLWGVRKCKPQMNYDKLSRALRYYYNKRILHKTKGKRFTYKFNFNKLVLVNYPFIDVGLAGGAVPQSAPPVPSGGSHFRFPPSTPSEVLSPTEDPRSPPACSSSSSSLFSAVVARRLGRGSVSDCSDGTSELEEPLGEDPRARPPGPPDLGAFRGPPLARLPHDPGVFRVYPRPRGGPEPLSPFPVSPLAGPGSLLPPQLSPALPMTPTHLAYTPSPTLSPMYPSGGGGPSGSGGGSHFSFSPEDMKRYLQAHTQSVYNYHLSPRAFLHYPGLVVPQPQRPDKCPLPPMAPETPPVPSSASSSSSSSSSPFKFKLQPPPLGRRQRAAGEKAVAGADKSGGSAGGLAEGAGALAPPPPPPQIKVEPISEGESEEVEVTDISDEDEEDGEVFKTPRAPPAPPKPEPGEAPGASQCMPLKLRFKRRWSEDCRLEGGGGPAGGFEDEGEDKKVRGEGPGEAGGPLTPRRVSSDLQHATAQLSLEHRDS
In short: as §1

[15] = target: T10, ETV3L (Homo sapiens, UniProt Q6ZN32 1-361)
T10 sequence: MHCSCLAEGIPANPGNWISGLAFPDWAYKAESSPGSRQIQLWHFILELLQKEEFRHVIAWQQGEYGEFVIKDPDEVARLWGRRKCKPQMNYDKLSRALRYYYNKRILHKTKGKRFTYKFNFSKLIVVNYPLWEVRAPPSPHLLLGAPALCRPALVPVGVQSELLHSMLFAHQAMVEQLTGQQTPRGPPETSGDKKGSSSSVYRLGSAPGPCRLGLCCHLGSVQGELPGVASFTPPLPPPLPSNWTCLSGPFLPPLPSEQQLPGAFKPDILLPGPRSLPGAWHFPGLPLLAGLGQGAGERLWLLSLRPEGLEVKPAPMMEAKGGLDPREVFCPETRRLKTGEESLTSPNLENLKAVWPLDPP
In short: as §1

[16] = target: T11, ETS2 (Homo sapiens, UniProt P15036 1-469)
T11 sequence: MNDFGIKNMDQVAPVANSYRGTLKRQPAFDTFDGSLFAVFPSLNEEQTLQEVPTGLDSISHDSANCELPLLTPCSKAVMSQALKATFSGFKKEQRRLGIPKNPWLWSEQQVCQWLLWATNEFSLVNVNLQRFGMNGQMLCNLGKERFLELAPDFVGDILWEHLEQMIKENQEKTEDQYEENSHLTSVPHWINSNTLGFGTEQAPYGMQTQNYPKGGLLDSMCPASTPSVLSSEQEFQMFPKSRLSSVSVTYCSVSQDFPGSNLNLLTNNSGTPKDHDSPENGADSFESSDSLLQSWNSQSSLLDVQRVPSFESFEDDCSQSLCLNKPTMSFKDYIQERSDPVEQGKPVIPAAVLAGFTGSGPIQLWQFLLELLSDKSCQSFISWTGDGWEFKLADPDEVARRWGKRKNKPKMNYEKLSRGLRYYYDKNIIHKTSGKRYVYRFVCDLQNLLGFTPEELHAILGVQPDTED
In short: as §1

[17] = target: T12, ETV7 (Homo sapiens, UniProt Q9Y603 1-341)
T12 sequence: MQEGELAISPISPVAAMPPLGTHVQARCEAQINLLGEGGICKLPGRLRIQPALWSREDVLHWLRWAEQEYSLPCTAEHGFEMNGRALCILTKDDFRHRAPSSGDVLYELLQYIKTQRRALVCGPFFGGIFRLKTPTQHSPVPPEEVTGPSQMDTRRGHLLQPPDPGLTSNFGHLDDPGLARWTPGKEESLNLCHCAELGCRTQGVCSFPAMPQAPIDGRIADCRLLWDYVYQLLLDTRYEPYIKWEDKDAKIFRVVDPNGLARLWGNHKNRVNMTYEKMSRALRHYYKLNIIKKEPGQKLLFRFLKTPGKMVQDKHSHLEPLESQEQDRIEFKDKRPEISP
In short: as §1

[18] = target: T13, ETV3 (Homo sapiens, UniProt P41162-2 1-143)
T13 sequence: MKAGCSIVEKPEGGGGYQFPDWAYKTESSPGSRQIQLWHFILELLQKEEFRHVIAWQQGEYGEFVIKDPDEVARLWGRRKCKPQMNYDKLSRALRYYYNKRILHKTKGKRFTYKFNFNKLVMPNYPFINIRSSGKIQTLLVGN
In short: as §1

[19] = target: ETV6 (Homo sapiens, UniProt P41212 1-452)
Sequence of ETV6 (P41212 whole entry): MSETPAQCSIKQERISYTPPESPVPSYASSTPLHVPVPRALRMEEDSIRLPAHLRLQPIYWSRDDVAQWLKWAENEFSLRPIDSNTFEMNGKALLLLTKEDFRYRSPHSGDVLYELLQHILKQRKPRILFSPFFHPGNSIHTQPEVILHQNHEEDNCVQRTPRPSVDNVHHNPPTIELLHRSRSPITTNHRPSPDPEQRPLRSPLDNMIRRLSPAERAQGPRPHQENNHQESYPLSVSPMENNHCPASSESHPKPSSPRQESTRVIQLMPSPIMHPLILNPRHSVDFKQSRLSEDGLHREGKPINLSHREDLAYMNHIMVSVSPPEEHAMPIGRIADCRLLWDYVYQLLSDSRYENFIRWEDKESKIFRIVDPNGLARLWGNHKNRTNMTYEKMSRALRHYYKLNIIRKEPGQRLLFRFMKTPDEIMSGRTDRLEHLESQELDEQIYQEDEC
In short: as §1

For CACATG, the binding signal [1] was 1.18 fold enrichment (6-mer frequency, TF over GST control), the binding signal [2] was 1.1 fold enrichment (6-mer frequency, TF over GST control) and the binding signal [3] was 1.07 fold enrichment (6-mer frequency, TF over GST control). The binding signal [4] was 1.07 fold enrichment (6-mer frequency, TF over GST control), the binding signal [5] was 1.16 fold enrichment (6-mer frequency, TF over GST control) and the binding signal [6] was 1.16 fold enrichment (6-mer frequency, TF over GST control). The binding signal [7] was 1.11 fold enrichment (6-mer frequency, TF over GST control), the binding signal [8] was 1.11 fold enrichment (6-mer frequency, TF over GST control) and the binding signal [9] was 1.1 fold enrichment (6-mer frequency, TF over GST control). For the same sequence, the binding signal [10] was 1.09 fold enrichment (6-mer frequency, TF over GST control), the binding signal [11] was 1.12 fold enrichment (6-mer frequency, TF over GST control) and the binding signal [12] was 1.04 fold enrichment (6-mer frequency, TF over GST control). For the same sequence, the binding signal [13] was 1.1 fold enrichment (6-mer frequency, TF over GST control), the binding signal [14] was 1.12 fold enrichment (6-mer frequency, TF over GST control) and the binding signal [15] was 1.03 fold enrichment (6-mer frequency, TF over GST control). For the same sequence, the binding signal [16] was 1.11 fold enrichment (6-mer frequency, TF over GST control), the binding signal [17] was 1.03 fold enrichment (6-mer frequency, TF over GST control) and the binding signal [18] was 1.07 fold enrichment (6-mer frequency, TF over GST control). The binding signal [19] was 1.06 fold enrichment (6-mer frequency, TF over GST control).
